Data published in PubChem BioAssay (EPA / NIEHS).
Several values for one entry are separate records, joined by “and”; a condition that tells them apart may be missing. Identical values can stand only once. Activity calls are given as the source filed them. The calls were made as follows: active = hit-call score of the fitted dose curve at least 0.9, where 1 is the maximum; inactive = score below 0.9.

What follows are compounds tested on Interleukin-1 alpha (IL1a), IL1A (gene 3552) (assay: BSK_KF3CT_IL1a: BioMAP Diversity Plus: KF3CT Assay for Interleukin-1 alpha (IL1a) Biomarker Activity (AID 2283070)). Details: primary human keratinocytes with fibroblasts; actives raise or lower the signal.
Procedure, shortened: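 Primary human keratinocyte plus foreskin fibroblast co-culture, dosed and measured at 24 h in 96-well plates. IL-1a level quantified by ELISA; bidirectional fit relative to DMSO.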

SMILES	outcome	AC50
O=C(O)C(F)(F)C(F)(F)C(F)(F)C(F)(F)F	inactive	–
OCC(F)(F)C(F)(F)C(F)(F)C(F)(F)C(F)(F)C(F)(F)F	inactive	–
C=C(C)C(=O)OCCC(F)(F)C(F)(F)C(F)(F)C(F)(F)C(F)(C(F)(F)F)C(F)(F)F	inactive	–
O=P(O)(O)OCCC(F)(F)C(F)(F)C(F)(F)C(F)(F)C(F)(F)C(F)(F)F	inactive	–
O=S(=O)(OCC(F)F)C(F)(F)F	inactive	–
O=C(CC(=O)C(F)(F)C(F)(F)F)C(F)(F)F	inactive	–
C=CC(=O)OCC(F)(F)C(F)(F)C(F)(F)C(F)(F)COC(=O)C=C	–	18.6 µM (active) and 48.2 µM (active)
CCCCCCCCC(F)(F)C(F)(F)C(F)(F)C(F)(F)C(F)(F)C(F)(F)F	inactive	–
N=C(N)C(F)(F)C(F)(F)C(F)(F)C(F)(F)C(F)(F)C(F)(F)C(F)(F)F	inactive	–
O=C(O)C(F)(F)C(F)(F)F	inactive	–
FC(F)(I)C(F)(F)C(F)(F)C(F)(F)I	–	53.2 µM (active) and 47.2 µM (active) and 47.7 µM (active)
FC(F)(F)C(F)(F)C(F)(F)C(F)(F)C(F)(F)C(F)(F)C(F)(F)C(F)(F)F	inactive	–
FC(F)(F)C(F)(F)C(F)(F)N(C(F)(F)C(F)(F)C(F)(F)F)C(F)(F)C(F)(F)C(F)(F)F	inactive	–
FC(F)(F)C(F)(F)CNCC(F)(F)C(F)(F)F	inactive	–
FC(F)(F)C(F)(F)C(F)(F)C(F)(F)C(F)(F)C(F)(F)CCS	inactive	–
O=C(O)C(F)(F)C(F)(F)C(F)(F)F	inactive	–
O=C(O)C(F)(F)C(F)(F)C(F)(F)C(F)(F)C(F)(F)C(F)(F)C(F)(F)C(F)(F)Cl	–	30 µM (active) and 20.5 µM (active)
O=C(O)C(F)(OC(F)(F)C(F)(OC(F)(F)C(F)(OC(F)(F)C(F)(F)C(F)(F)F)C(F)(F)F)C(F)(F)F)C(F)(F)F (configuration not stated)	inactive	–

SMILES	outcome	AC50
FC(F)(Br)C(F)(F)C(F)(F)C(F)(F)C(F)(F)C(F)(F)Br	inactive	–
O=C(O)C(F)(F)C(F)(F)C(F)F	inactive	–
O=C(O)C(F)(OC(F)(F)C(F)(OC(F)(F)C(F)(F)C(F)(F)F)C(F)(F)F)C(F)(F)F (configuration not stated)	inactive	–
CCCCC(CC)COP(=O)(O)OCC(CC)CCCC (configuration not stated)	inactive	–
C=CC(F)(F)C(F)(F)C(F)(F)C(F)(F)C(F)(F)C(F)(F)C(F)(F)C(F)(F)F	inactive	–
COC(=O)CCC(F)(F)C(F)(F)C(F)(F)C(F)(F)F	inactive	–
C=CC(=O)OCC(F)(F)C(F)(F)C(F)(F)C(F)(F)C(F)(F)C(F)(F)C(F)(F)F	inactive	–
FC(F)(F)C(F)(F)C(F)(F)C(F)(F)C(F)(F)C(F)(F)CC1CO1 (configuration not stated)	inactive	–
FC(F)(F)C(F)(F)C(F)(F)C(F)(F)C(F)(F)C(F)(F)C(F)(F)C(F)(F)CCS	inactive	–
OCC(F)(F)C(F)(F)C(F)(F)C(F)(F)C(F)(F)C(F)F	inactive	–
FC1CC(F)(F)C(F)(F)C1(F)F (configuration not stated)	inactive	–
FC(F)(F)C(F)(F)C(F)(F)CI	inactive	–
NC(=O)C(F)(F)C(F)(F)C(F)(F)C(F)(F)F	inactive	–
C=CC(F)(F)C(F)(F)C(F)(F)C(F)(F)C(F)(F)C(F)(F)C(F)(F)C(F)(F)C=C	inactive	–
OCC(F)(F)C(F)(F)C(F)(F)C(F)F	inactive	–
OCC(F)(F)C(F)(F)C(F)(F)F	inactive	–
OCCCC(F)(F)C(F)(F)C(F)(F)F	inactive	–
O=S(=O)(OCCOC(F)(F)F)C(F)(F)F	inactive	–

What follows are compounds tested on TIMP metallopeptidase inhibitor 2 (TIMP2), TIMP2 (gene 7077) (assay: BSK_KF3CT_TIMP2: BioMAP Diversity Plus: KF3CT Assay for TIMP metallopeptidase inhibitor 2 (TIMP2) Biomarker Activity (AID 2283071)). Details: primary human keratinocytes with fibroblasts; actives raise or lower the signal.
Procedure, shortened: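 Human primary keratinocyte/foreskin fibroblast co-culture dosed with chemical and sampled at 24 h. TIMP-2 levels quantified by ELISA; bidirectional fitting against DMSO negative control as baseline.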

SMILES	outcome	AC50
O=C(O)C(F)(F)C(F)(F)C(F)(F)C(F)(F)F	inactive	–
OCC(F)(F)C(F)(F)C(F)(F)C(F)(F)C(F)(F)C(F)(F)F	inactive	–
C=C(C)C(=O)OCCC(F)(F)C(F)(F)C(F)(F)C(F)(F)C(F)(C(F)(F)F)C(F)(F)F	inactive	–
O=P(O)(O)OCCC(F)(F)C(F)(F)C(F)(F)C(F)(F)C(F)(F)C(F)(F)F	inactive	–
O=S(=O)(OCC(F)F)C(F)(F)F	inactive	–
O=C(CC(=O)C(F)(F)C(F)(F)F)C(F)(F)F	inactive	–
C=CC(=O)OCC(F)(F)C(F)(F)C(F)(F)C(F)(F)COC(=O)C=C	–	25.7 µM (active) and 33.3 µM (active)
CCCCCCCCC(F)(F)C(F)(F)C(F)(F)C(F)(F)C(F)(F)C(F)(F)F	inactive	–
N=C(N)C(F)(F)C(F)(F)C(F)(F)C(F)(F)C(F)(F)C(F)(F)C(F)(F)F	inactive	–
O=C(O)C(F)(F)C(F)(F)F	inactive	–
FC(F)(I)C(F)(F)C(F)(F)C(F)(F)I	–	54.2 µM (active) and 46.7 µM (active) and 53.1 µM (active)
FC(F)(F)C(F)(F)C(F)(F)C(F)(F)C(F)(F)C(F)(F)C(F)(F)C(F)(F)F	inactive	–
FC(F)(F)C(F)(F)C(F)(F)N(C(F)(F)C(F)(F)C(F)(F)F)C(F)(F)C(F)(F)C(F)(F)F	inactive	–
FC(F)(F)C(F)(F)CNCC(F)(F)C(F)(F)F	inactive	–
FC(F)(F)C(F)(F)C(F)(F)C(F)(F)C(F)(F)C(F)(F)CCS	inactive	–
O=C(O)C(F)(F)C(F)(F)C(F)(F)F	inactive	–
O=C(O)C(F)(F)C(F)(F)C(F)(F)C(F)(F)C(F)(F)C(F)(F)C(F)(F)C(F)(F)Cl	–	53.9 µM (active) and 52.6 µM (active)
O=C(O)C(F)(OC(F)(F)C(F)(OC(F)(F)C(F)(OC(F)(F)C(F)(F)C(F)(F)F)C(F)(F)F)C(F)(F)F)C(F)(F)F (configuration not stated)	inactive	–

SMILES	outcome	AC50
FC(F)(Br)C(F)(F)C(F)(F)C(F)(F)C(F)(F)C(F)(F)Br	inactive	–
O=C(O)C(F)(F)C(F)(F)C(F)F	inactive	–
O=C(O)C(F)(OC(F)(F)C(F)(OC(F)(F)C(F)(F)C(F)(F)F)C(F)(F)F)C(F)(F)F (configuration not stated)	inactive	–
CCCCC(CC)COP(=O)(O)OCC(CC)CCCC (configuration not stated)	–	25.5 µM (active) and 28.3 µM (active)
C=CC(F)(F)C(F)(F)C(F)(F)C(F)(F)C(F)(F)C(F)(F)C(F)(F)C(F)(F)F	inactive	–
COC(=O)CCC(F)(F)C(F)(F)C(F)(F)C(F)(F)F	inactive	–
C=CC(=O)OCC(F)(F)C(F)(F)C(F)(F)C(F)(F)C(F)(F)C(F)(F)C(F)(F)F	inactive	–
FC(F)(F)C(F)(F)C(F)(F)C(F)(F)C(F)(F)C(F)(F)CC1CO1 (configuration not stated)	inactive	–
FC(F)(F)C(F)(F)C(F)(F)C(F)(F)C(F)(F)C(F)(F)C(F)(F)C(F)(F)CCS	inactive	–
OCC(F)(F)C(F)(F)C(F)(F)C(F)(F)C(F)(F)C(F)F	inactive	–
FC1CC(F)(F)C(F)(F)C1(F)F (configuration not stated)	inactive	–
FC(F)(F)C(F)(F)C(F)(F)CI	inactive	–
NC(=O)C(F)(F)C(F)(F)C(F)(F)C(F)(F)F	inactive	–
C=CC(F)(F)C(F)(F)C(F)(F)C(F)(F)C(F)(F)C(F)(F)C(F)(F)C(F)(F)C=C	inactive	–
OCC(F)(F)C(F)(F)C(F)(F)C(F)F	inactive	–
OCC(F)(F)C(F)(F)C(F)(F)F	inactive	–
OCCCC(F)(F)C(F)(F)C(F)(F)F	inactive	–
O=S(=O)(OCCOC(F)(F)F)C(F)(F)F	inactive	–
